Data: the supplement of paper PMC10681739

Target: T1, ETS1 (UniProt P14921)
T1 sequence: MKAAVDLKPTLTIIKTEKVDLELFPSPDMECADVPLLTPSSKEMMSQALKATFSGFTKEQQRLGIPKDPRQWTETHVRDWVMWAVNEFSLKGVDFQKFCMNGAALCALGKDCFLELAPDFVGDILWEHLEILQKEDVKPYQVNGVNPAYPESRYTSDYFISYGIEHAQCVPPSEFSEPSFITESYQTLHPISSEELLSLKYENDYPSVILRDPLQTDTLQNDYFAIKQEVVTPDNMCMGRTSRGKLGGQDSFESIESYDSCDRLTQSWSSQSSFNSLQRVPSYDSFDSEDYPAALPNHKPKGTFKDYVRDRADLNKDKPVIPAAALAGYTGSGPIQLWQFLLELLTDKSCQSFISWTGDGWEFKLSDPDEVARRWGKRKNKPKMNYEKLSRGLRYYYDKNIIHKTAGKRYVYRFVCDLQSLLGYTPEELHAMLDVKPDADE
Assay: TF binding intensity (PBM fluorescence), negative control probe (arbitrary fluorescence units); higher = stronger binding
Protocol: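 gcPBM negative-control 36-bp genomic probes lacking TF binding sites. Each was incubated with recombinant human ETS1 or RUNX1 alone and detected by antibody fluorescence. Values are medians over replicate spots (4 spots for the ETS1-RUNX1 arrays, 3 for the ETS1-ETS1 array). The probes sit in constant array flanks that are not printed.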

Sequence	TF binding intensity
TGACCGGCGCCGACCCGGGGCGCCGAGAGGCCCACC (protein concentration 10 nM)	115
TCCGATGTTACCTGGGCTGGGCCATGGAGAATGGCG (protein concentration 10 nM)	112
ATAATGGAAAGCGAAACCGCAGATTAAGCAGGGACT (protein concentration 1 nM)	398
GTTGGGCCCCCTGGGCCTTGTTCTCGGGATCCAGGG (protein concentration 10 nM)	111
ACCTGGCTGTCTGGCTCCTTACTTTCCACCATTTTC (protein concentration 10 nM)	132
CTTAGTTCAGTGTAAGGGGCCTGGTTGTTGGATTTT (protein concentration 10 nM)	119
CCGGGACCCCGCCCCCGATCCCCGCCTACCGGGGCC (protein concentration 10 nM)	209
AAGGTTCTGATTCCGAGTCCCCTGAGGTGGCAGTGG (protein concentration 10 nM)	111
GAACTAACGAGGTCACTGAGAAATTACAAAGTGTGA (protein concentration 10 nM)	107
GAGCAGGAGAAAATGTGTCTGAGAAAGAGCTAGGAG (protein concentration 10 nM)	128
GTTAGAATGCAACCTTTTGACTTATATCTTTTCCCC (protein concentration 10 nM)	140
TTATAGCATCTATTTATGTAAATCATATCTCCTTTT (protein concentration 10 nM)	101
AACTTGTCCCTGGAATGTGGTTGAAACAGACTTAGG (protein concentration 1 nM)	448
CTCTGTTACAAAGCTTCACTTCTTAAGAGAGGGCTG (protein concentration 10 nM)	134
ACTTAGGTCTCTGTTACCACCATGAAACAATTTAGT (protein concentration 1 nM)	545
AGACAGAAAAAGCCACAGCCGAGCGCCCAGCTGTGG (protein concentration 10 nM)	95.8
ACTCTAGTTTGTGATTTTTAAAACGTTTGAAAGCCA (protein concentration 10 nM)	124

Sequence	TF binding intensity
GATGTGGCCTATAGGGATCCTTCACTTAGGCATGAG (protein concentration 10 nM)	121
TTATAGGTGAGAGCTACCATGCCTGGTCCTATTTAA (protein concentration 10 nM)	97.6
AAGTATTGTAGTTGTTGTGGTAAAAACAGATAGATA (protein concentration 1 nM)	529
GAAATCCAGGAGAAAAATGCAGGACAGTCAGAGTAA (protein concentration 10 nM)	106
CTGAGAGCCAGGCCCGTTCCCTCTGAACCTCAGTTC (protein concentration 10 nM)	103
CTGAAATTAACCCAAAGGTTGTGTGTGGACCTCCCT (protein concentration 10 nM)	109
ATACATACCTTTCACCCTCCATTGTGTGAGGCCCAG (protein concentration 10 nM)	114
AAAACAAACAAACCAAACAACACAACAGAAGTTTTC (protein concentration 10 nM)	150
TCCAGAATTGCAAGGTCTGGGGAGCTGGGTGCCACA (protein concentration 10 nM)	107
AAAGGCATGTAATGAACACTAAAACCCAAGAACCTG (protein concentration 10 nM)	114
TTAACCTCTAGAAAAAGTAAATATTCAGCAATAGGA (protein concentration 10 nM)	103
TTATCAAGTGAATCAAGCCATTGTCGGGTCGAAATA (protein concentration 10 nM)	117
GGCCCTGGGCCTGACCCATGAAATCATTTTTCCCTT (protein concentration 10 nM)	94.3
AGTTCAAAAAAGCCCAAATGCTATAGGGACAACAAC (protein concentration 10 nM)	148
CCGGGCCGCTGCGGGCTCCCCAGCTCCCCACAGATC (protein concentration 10 nM)	147
GCTGGGAGACAGAGCCAGACACTGTCTCAAAAAAAA (protein concentration 10 nM)	110
CAGGAGAAATATGAGATTAAGAACACATGATGTTAA (protein concentration 10 nM)	123
